Among the data in PubChem BioAssay (EPA / NIEHS) are outcome and AC50 values, retold here.

Read-out in test [1]: Interleukin-1 alpha (IL1a), IL1A (gene 3552)
Nature of the test: BSK_KF3CT_IL1a: BioMAP Diversity Plus: KF3CT Assay for Interleukin-1 alpha (IL1a) Biomarker Activity (AID 2283070). To be noted: primary human keratinocytes with fibroblasts; actives raise or lower the signal. In a few lines:
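Primary skin co-culture (keratinocytes, foreskin fibroblasts), 24 h exposure; ELISA for IL-1a; bidirectional curve fit vs DMSO.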

Read-out in test [2]: TIMP metallopeptidase inhibitor 2 (TIMP2), TIMP2 (gene 7077)
Nature of the test: BSK_KF3CT_TIMP2: BioMAP Diversity Plus: KF3CT Assay for TIMP metallopeptidase inhibitor 2 (TIMP2) Biomarker Activity (AID 2283071). Conditions: primary human keratinocytes with fibroblasts; actives raise or lower the signal. The method in brief: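 ELISA readout of TIMP-2 in keratinocyte plus foreskin fibroblast co-cultures (human skin primary cells), 24 h post-dose. Gain or loss of signal fitted relative to DMSO.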

Read-out in test [3]: C-C motif chemokine 2 (Homo sapiens) (UniProt P13500)
Put plainly: BSK_KF3CT_MCP1: BioMAP Diversity Plus: KF3CT Assay for Monocyte Chemoattractant Protein 1 (MCP1/CCL2) Biomarker Activity (AID 2283073). Conditions: primary human keratinocytes with fibroblasts; actives raise or lower the signal. The method in brief:
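ELISA readout of MCP-1 after 24 h chemical dosing of a human skin primary co-culture of keratinocytes and foreskin fibroblasts. Activity was fitted in both directions against DMSO.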

Read-out in test [4]: Matrix Metallopeptidase 9 (MMP9), MMP9 (gene 4318)
Put plainly: BSK_KF3CT_MMP9: BioMAP Diversity Plus: KF3CT Assay for Matrix Metallopeptidase 9 (MMP9) Biomarker Activity (AID 2283074).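 For AC50: MMP9 protein level quantified by ELISA in the co-culture.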 Conditions: primary human keratinocytes with fibroblasts; actives raise or lower the signal. The method in brief: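 ELISA read-out of MMP-9 at 24 h post-dosing in a co-culture of human skin keratinocytes and foreskin fibroblasts. Gain or loss of signal was fitted in both directions against DMSO.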

Read-out in test [5]: urokinase plasminogen activator (uPA), PLAU (gene 5328)
Put plainly: BSK_KF3CT_uPA: BioMAP Diversity Plus: KF3CT Assay for urokinase plasminogen activator (uPA) Biomarker Activity (AID 2283075). To be noted: primary human keratinocytes with fibroblasts; actives raise or lower the signal. In a few lines:
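Skin co-culture (keratinocytes + foreskin fibroblasts), human primary; 24 h post-dose; uPA by ELISA; gain/loss fit vs DMSO baseline.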

Read-out in test [6]: CD40, CD40 (gene 958)
Nature of the test: BSK_LPS_CD40: BioMAP Diversity Plus: LPS Assay for CD40 Biomarker Activity (AID 2283076). To be noted: primary human HUVEC with PBMC; actives raise or lower the signal. The method in brief: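 Cells were dosed, incubated 24 h, then assayed for CD40 by ELISA. Gain or loss of signal was analysed relative to DMSO controls. The culture paired human umbilical vein endothelium with peripheral blood mononuclear cells.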

Read-out in test [7]: Interleukin-8 (IL8), CXCL8 (gene 3576)
Nature of the test: BSK_LPS_IL8: BioMAP Diversity Plus: LPS Assay for Interleukin-8 (IL8) Biomarker Activity (AID 2283078). Conditions: primary human HUVEC with PBMC; actives raise or lower the signal. In a few lines: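 Readout is IL-8 by ELISA, taken 24 h after compounds were added to LPS-stimulated endothelial/PBMC co-cultures. Both increases and decreases relative to DMSO control were scored through bidirectional fitting.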

Test [8] is described as follows: BSK_LPS_SRB: Viability Assessment in the BioMAP Diversity Plus: LPS Assay (AID 2283079).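 Note: total protein by sulforhodamine B absorbance as a cytotoxicity measure; measured one day after compound addition.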 Conditions: primary human HUVEC with PBMC. In a few lines: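 Readout is SRB absorbance at 560 nm (0.1% stain, TCA-fixed parallel cultures) as a total-protein cytotoxicity measure. Cells: primary human umbilical vein endothelium plus peripheral blood mononuclear cells, 24 h after chemical exposure; DMSO served as baseline.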

Read-out in test [9]: Interleukin-1 alpha (IL1a), IL1A (gene 3552)
Put plainly: BSK_LPS_IL1a: BioMAP Diversity Plus: LPS Assay for Interleukin-1 alpha (IL1a) Biomarker Activity (AID 2283080). To be noted: primary human HUVEC with PBMC; actives raise or lower the signal. In a few lines: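 ELISA read-out of IL-1 alpha from a human primary vascular co-culture (endothelium plus PBMC) under LPS, sampled 24 hours post-dosing. Activity was fitted in both directions relative to DMSO controls.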

Read-out in test [10]: Monocyte Chemoattractant Protein-1 (MCP1), CCL2 (gene 6347)
Nature of the test: BSK_LPS_MCP1: BioMAP Diversity Plus: LPS Assay for Monocyte Chemoattractant Protein-1 (MCP1) Biomarker Activity (AID 2283081). To be noted: primary human HUVEC with PBMC; actives raise or lower the signal. The method in brief:
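Human endothelial–PBMC co-cultures were dosed with chemical, then LPS-driven MCP-1 levels were quantified by ELISA at 24 h. Activity in either direction was fitted versus DMSO negative control.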

Test [11] can be described thus: BSK_LPS_PGE2: BioMAP Diversity Plus: LPS Assay for Prostaglandin E2 (PGE2) Biomarker Activity (AID 2283082). To be noted: primary human HUVEC with PBMC; actives raise or lower the signal. In a few lines:
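ELISA read-out of PGE2 from human umbilical vein endothelial cells co-cultured with peripheral blood mononuclear cells under LPS, 24 h post-dose. Gain or loss of signal scored relative to DMSO baseline.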

Read-out in test [12]: Tissue Factor, F3 (gene 2152)
Put plainly: BSK_LPS_TissueFactor: BioMAP Diversity Plus: LPS Assay for Tissue Factor Biomarker Activity (AID 2283084). Conditions: primary human HUVEC with PBMC; actives raise or lower the signal. In a few lines: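 ELISA signal for cell-surface Tissue Factor (CD142) was read 24 h after compound dosing of an LPS-stimulated human endothelial–PBMC primary co-culture. Gain or loss of signal was scored relative to DMSO.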

Read-out in test [13]: Vascular cell adhesion molecule 1 (VCAM1), VCAM1 (gene 7412)
Put plainly: BSK_LPS_VCAM1: BioMAP Diversity Plus: LPS Assay for Vascular cell adhesion molecule 1 (VCAM1) Biomarker Activity (AID 2283086). To be noted: primary human HUVEC with PBMC; actives raise or lower the signal. In a few lines:
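ELISA read-out of VCAM-1 at 24 h post-dosing in an LPS-driven HUVEC/PBMC primary human co-culture; gain or loss of signal fitted bidirectionally against DMSO baseline. Cytotoxicity tracked in parallel cultures by SRB total-protein staining.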

Read-out in a further test: CD38, CD38 (gene 952)
Put plainly: BSK_SAg_CD38: BioMAP Diversity Plus: SAg Assay for CD38 Biomarker Activity (AID 2283087). Conditions: primary human HUVEC with PBMC; actives raise or lower the signal. The method in brief: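 Measures CD38 on a human endothelial/PBMC co-culture driven by SEB and TSST-1, 24 h after compound exposure, using ELISA with fluorescence detection; DMSO defines baseline for bidirectional curve fitting.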

Read-out in test [14]: CD40, CD40 (gene 958)
Put plainly: BSK_SAg_CD40: BioMAP Diversity Plus: SAg Assay for CD40 Biomarker Activity (AID 2283088). Conditions: primary human HUVEC with PBMC; actives raise or lower the signal. The method in brief:
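Compounds were dosed onto a human primary endothelial–PBMC co-culture, and after 24 h CD40 was quantified by ELISA using a fluorescence signal. Activity in either direction was fitted relative to DMSO.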

Read-out in another test: CD69, CD69 (gene 969)
Put plainly: BSK_SAg_CD69: BioMAP Diversity Plus: SAg Assay for CD69 Biomarker Activity (AID 2283089). To be noted: primary human HUVEC with PBMC; actives raise or lower the signal. The method in brief:
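HUVEC co-cultured with PBMC were dosed with chemical, and CD69 was measured by ELISA with fluorescence read-out 24 h later. Bidirectional curve fitting used DMSO as negative control and activity baseline.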

Read-out in test [15]: Transforming growth factor beta 1 (TGFb1), TGFB1 (gene 7040)
Nature of the test: BSK_KF3CT_TGFb1: BioMAP Diversity Plus: KF3CT Assay for Transforming growth factor beta 1 (TGFb1) Biomarker Activity (AID 2283072). Conditions: primary human keratinocytes with fibroblasts; actives raise or lower the signal. The method in brief:
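Read-out: ELISA for TGF-b1 in keratinocyte/foreskin fibroblast human skin co-culture, 24 h after dosing; bidirectional curve fit vs DMSO baseline; gain or loss of signal scored.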

Read-out in test [16]: Tumor necrosis factor (Homo sapiens) (UniProt P01375)
Put plainly: BSK_LPS_TNFa: BioMAP Diversity Plus: LPS Assay for Tumour Necrosis Factor alpha (TNFa) Biomarker Activity (AID 2283085).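 Note: TNFa protein level quantified by ELISA in the co-culture.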 Conditions: primary human HUVEC with PBMC; actives raise or lower the signal. The method in brief:
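HUVEC/PBMC co-culture, LPS-stimulated; 24 h post-dose; TNFa by ELISA; gain or loss of signal fitted bidirectionally vs DMSO baseline.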

The structures appear in SMILES notation. Activity calls are given as the source filed them. Rule for the calls: active = hit-call score of the fitted dose curve at least 0.9, where 1 is the maximum; inactive = score below 0.9.

Tumor necrosis factor (Homo sapiens), sequence (P01375 whole entry, looked up): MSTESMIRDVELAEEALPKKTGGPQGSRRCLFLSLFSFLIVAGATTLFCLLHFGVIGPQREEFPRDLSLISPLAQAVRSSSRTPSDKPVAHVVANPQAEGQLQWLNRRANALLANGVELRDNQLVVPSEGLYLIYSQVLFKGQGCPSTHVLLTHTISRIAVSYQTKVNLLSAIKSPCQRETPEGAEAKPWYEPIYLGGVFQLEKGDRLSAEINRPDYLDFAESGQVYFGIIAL

Regarding `O=S(=O)(F)C(F)(F)C(F)(F)C(F)(F)C(F)(F)C(F)(F)C(F)(F)C(F)(F)C(F)(F)F`, the outcome is “inactive” in test [1]; “inactive” in test [2]; “inactive” in [3]; “inactive” in test [4]; “inactive” in test [5]; “inactive” with CD40, CD40 (gene 958) [6]. The outcome in test [7], in test [8], in [9], in test [10], in [11] and in [12] was inactive. Also, the outcome is “inactive” in test [13]; “inactive” in the test with CD38, CD38 (gene 952); “inactive” with CD40, CD40 (gene 958) [14]; “inactive” with CD69, CD69 (gene 969).

As a reminder, the AC50 is the concentration giving half of the maximal activity seen. For the compound `CCOc1ccc(C(C)(C)COCc2cccc(Oc3ccccc3)c2)cc1`, the outcome in [1], in test [2], in test [15], in test [3], in [4] and in test [5] was inactive. The outcome with CD40, CD40 (gene 958) [6] was “inactive”; in test [7], “inactive”; in test [8], “inactive”; in [10], “inactive”; in [11], “inactive”; in test [12], “inactive”. Moreover, the outcome in test [13] was “inactive”; with CD38, CD38 (gene 952) it was “inactive”; with CD40, CD40 (gene 958) [14] it was “inactive”; in the test with CD69, CD69 (gene 969) it was “inactive”. The AC50 in [16] was 1.15 µM (active).

With `CC(Cl)CN(C)C` (stereo not given), the outcome in test [1] is “inactive”; in test [2], “inactive”; in test [15] it was “inactive”; in [3], “inactive”; in [5] it was “inactive”; with CD40, CD40 (gene 958) [6], “inactive”. Further, the outcome in [7], in test [8], in test [9], in test [10], in test [11] and in test [12] was inactive. Also, the outcome in [13] was “inactive”; with CD38, CD38 (gene 952), “inactive”; in the test with CD40, CD40 (gene 958) [14], “inactive”; with CD69, CD69 (gene 969) it was “inactive”. For the same compound, the half-maximal activity concentration (AC50) in test [4] is 0.0889 µM (active).
